PubChem BioAssay (NCI)
The panel holds about 79,000 compounds, 15% with a hit somewhere; the sample as a whole holds those more often. Calls of active or inactive are those of the source. Cut-off read from the data, not from the text of the source: active = growth inhibition above about 70%; inactive = the rest.

Assay: NCI Yeast Anticancer Drug Screen. Data for the cln2 rad14 strain (AID 165);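 note: 0% = growth equal to vehicle treated cultures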
Details: S. cerevisiae cln2 rad14 strain, at 5.0 µM (retest, dose inferred, filed as 0.5), hits give high values
Method in brief: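 Relative to vehicle controls, growth inhibition of compound-treated cln2 rad14 yeast was recorded.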

| Compound | growth inhibition |
| --- | --- |
| ClCCOCCOc1c(Cl)cc(Cl)c(Cl)c1Cl | 4% (inactive) |
| Cc1ccc(S(=O)(=O)C(=S)Sc2ccccc2)cc1 | 6% (inactive) |
| CCC(C)(C)c1ccc(OCCO)c([N+](=O)[O-])c1 | 13% (inactive) |
| CCCCCCC(C)S(=O)(=O)c1ccc(C)cc1 (stereo unspecified) | 5% (inactive) |
| O=C1N(Cc2ccccc2)CC1(c1ccccc1)C1CCCCC1O (stereo unspecified) | -8% (inactive) |
| COc1cc2c(oc(=O)c3cc(C)cc(OC)c32)c2c(C3OC(C)C(O)C(C)(O)C3O)ccc(O)c12 (stereo unspecified) | 75% (active) |
| CCc1cc(C)cc(NC(=O)OC2CCCCC2C)c1 (stereo unspecified) | 20% (inactive) |
| Cc1cc(Nc2ccc(N=Nc3ccc(O)c4ncccc34)cc2)nc(C)n1 | -41% (inactive) |
| Oc1ccc(C2SC(c3ccc(O)cc3)SC(c3ccc(O)cc3)S2)cc1 (stereo unspecified) | 23% (inactive) |
| O=[N+]([O-])c1cnc(Sc2cncc[n+]2[O-])s1 | 98% (active) |
| O=C(C1=Cc2ccccc2OC1)N1CCN(c2cccc(Cl)c2)CC1 | -6% (inactive) |
| O=C1C=CC(=O)c2cc(Sc3ccccc3)c(=O)ccc21 | 33% (inactive) |
| O=C(O)CCCCCCC(=O)CCl | 25% (inactive) |
| CC(=O)NC1=C(Sc2ccc(C)cc2)C(=O)c2ccccc2C1=O | 35% (inactive) |
| Cc1cc(O)c(C=NC(=S)C(N)=S)c(=O)o1 | 14% (inactive) |
| Cc1cc(C)c(Cc2cc(C(C)(C)C)cc(C)c2O)cc1Cc1cc(C(C)(C)C)cc(C)c1O | -16% (inactive) |
| O=C(O)CCC/C(=N\Nc1ccccc1)C(=O)O | 0% (inactive) |
| Cc1cc(Oc2nc(Cl)nc(C(Cl)(Cl)Cl)c2Cl)cc(C)c1N(C)C (tested in a mixture with another compound) | -12% (inactive) |
| CC(NCCO)c1ccc2ccccc2c1 (stereo unspecified) | 3% (inactive) |
| [O-][n+]1ccc(Br)c(/C=C/c2ccccc2)c1 | 0% (inactive) |
| O=C(NCCNCCNCCNC(=O)c1cc(-c2ccccc2)nc2ccccc12)c1cc(-c2ccccc2)nc2ccccc12 | 18% (inactive) |
| CC(C)C(Sc1nc(-c2ccccc2)c(-c2ccccc2)[nH]1)C(=O)NN (stereo unspecified) | 17% (inactive) |
| O=C(CNc1cccc(Cl)c1)Nn1c(-c2ccccc2)nc2ccccc2c1=O | 16% (inactive) |
| O=C(COc1ccc(Cl)c(Cl)c1)Nc1ccc[n+](Cc2ccc(Cl)c(Cl)c2)c1 | 2% (inactive) |
| CCOC(=O)c1cnccc1CC1(C#N)c2ccccc2C=CN1C(=O)c1ccccc1 (stereo unspecified) | -7% (inactive) |
| O=C1C(N2CCOCC2)=C(Cl)C(=O)c2ncccc21 | 13% (inactive) |

Same assay, conditions: S. cerevisiae cln2 rad14 strain, at 50.0 µM (retest, dose inferred, filed as 5.0), hits give high values

| Compound | growth inhibition |
| --- | --- |
| COC(=O)/C=C/c1cccc[n+]1[O-] | -15% (inactive) |
| CN(C)CCCNc1c(C#N)[n+]([O-])c2cc(Cl)ccc2[n+]1[O-] | 90% (active) |
| Cc1c(N=Nc2ccc(Br)cc2)c(-c2ccccc2)nn1C(N)=S | 94% (active) |
| COc1cc2c(c(OC)c1OC)-c1ccc(O)c(=O)cc1C(N=Cc1ccccc1)CC2 (stereo unspecified) | 4% (inactive) |
| CCC(C)SC1SCC2C(=O)N(C)C3(CC3C)C(=O)OCC(NC(=O)c3nc4ccccc4cc3O)C(=O)NC(C)C(=O)N(C)C1C(=O)N(C)C1(CC1C)C(=O)OCC(NC(=O)c1nc3ccccc3cc1O)C(=O)NC(C)C(=O)N2C (stereo unspecified) | 94% (active) |
| O=C(N/C(=C\c1ccc2c(c1)OCO2)c1nc2ccccc2s1)c1ccccc1 | 97% (active) |
| CCCC/C=C1/CCC(CN(C)C)C1=O (stereo unspecified) | 40% (inactive) |
| O=C(O)c1cc2c(cc1CC(Cc1ccc3c(c1)CCCC3)C(=O)O)CCCC2 (stereo unspecified) | 96% (active) |
| CCNC(=O)COc1ccc(Cl)cc1Cl | 13% (inactive) |
| Fc1ccc(OCCC(Cn2ccnc2)c2ccc(Cl)cc2Cl)cc1 (stereo unspecified) | 92% (active) |
| Cc1ccc(NC(=O)/C(CC(=O)c2sc(Nc3ccc(Cl)c(Cl)c3)nc2C)=N\Nc2ccc([N+](=O)[O-])cc2[N+](=O)[O-])c(C)c1 | 98% (active) |
| Oc1ccc(C/C=C/c2ccccc2)cc1O | 98% (active) |
| CC(=O)OC1=CC2=CCC3C(CCC4(C)C(C(C)=O)CCC34)C2(C)CC1 (stereo unspecified) | -13% (inactive) |
| CCCCNc1ccc(-c2c(N)nc(N)nc2CC)cc1[N+](=O)[O-] | 8% (inactive) |
| ClCCOCCOc1c(Cl)cc(Cl)c(Cl)c1Cl | -11% (inactive) |
| Cc1ccc(S(=O)(=O)C(=S)Sc2ccccc2)cc1 | 63% (inactive) |
| CCC(C)(C)c1ccc(OCCO)c([N+](=O)[O-])c1 | 64% (inactive) |
| CCCCCCC(C)S(=O)(=O)c1ccc(C)cc1 (stereo unspecified) | 13% (inactive) |
| O=C1N(Cc2ccccc2)CC1(c1ccccc1)C1CCCCC1O (stereo unspecified) | 84% (active) |
| COc1cc2c(oc(=O)c3cc(C)cc(OC)c32)c2c(C3OC(C)C(O)C(C)(O)C3O)ccc(O)c12 (stereo unspecified) | 94% (active) |

| Compound | growth inhibition |
| --- | --- |
| CCc1cc(C)cc(NC(=O)OC2CCCCC2C)c1 (stereo unspecified) | 69% (inactive) |
| Cc1cc(Nc2ccc(N=Nc3ccc(O)c4ncccc34)cc2)nc(C)n1 | 6% (inactive) |
| Oc1ccc(C2SC(c3ccc(O)cc3)SC(c3ccc(O)cc3)S2)cc1 (stereo unspecified) | 98% (active) |
| O=[N+]([O-])c1cnc(Sc2cncc[n+]2[O-])s1 | 99% (active) |
| O=C(C1=Cc2ccccc2OC1)N1CCN(c2cccc(Cl)c2)CC1 | 97% (active) |
| O=C1C=CC(=O)c2cc(Sc3ccccc3)c(=O)ccc21 | 72% (active) |
| O=C(O)CCCCCCC(=O)CCl | 38% (inactive) |
| CC(=O)NC1=C(Sc2ccc(C)cc2)C(=O)c2ccccc2C1=O | 97% (active) |
| Cc1cc(O)c(C=NC(=S)C(N)=S)c(=O)o1 | 22% (inactive) |
| Cc1cc(C)c(Cc2cc(C(C)(C)C)cc(C)c2O)cc1Cc1cc(C(C)(C)C)cc(C)c1O | 19% (inactive) |
| O=C(O)CCC/C(=N\Nc1ccccc1)C(=O)O | 99% (active) |
| Cc1cc(Oc2nc(Cl)nc(C(Cl)(Cl)Cl)c2Cl)cc(C)c1N(C)C (tested in a mixture with another compound) | -9% (inactive) |
| CC(NCCO)c1ccc2ccccc2c1 (stereo unspecified) | -3% (inactive) |
| [O-][n+]1ccc(Br)c(/C=C/c2ccccc2)c1 | 9% (inactive) |
| O=C(NCCNCCNCCNC(=O)c1cc(-c2ccccc2)nc2ccccc12)c1cc(-c2ccccc2)nc2ccccc12 | 64% (inactive) |
| CC(C)C(Sc1nc(-c2ccccc2)c(-c2ccccc2)[nH]1)C(=O)NN (stereo unspecified) | 98% (active) |
| O=C(CNc1cccc(Cl)c1)Nn1c(-c2ccccc2)nc2ccccc2c1=O | 74% (active) |
| O=C(COc1ccc(Cl)c(Cl)c1)Nc1ccc[n+](Cc2ccc(Cl)c(Cl)c2)c1 | 99% (active) |
| CCOC(=O)c1cnccc1CC1(C#N)c2ccccc2C=CN1C(=O)c1ccccc1 (stereo unspecified) | 68% (inactive) |
| O=C1C(N2CCOCC2)=C(Cl)C(=O)c2ncccc21 | 92% (active) |
